Records with an inconclusive call do not appear. Active and inactive are the calls of the source. The calls were made as follows, unless noted: active = hit-call score of the fitted dose curve at least 0.9, where 1 is the maximum; inactive = score below 0.9.
Tests used:
[1] = ATG_NFI_CIS: Attagene CIS-FACTORIAL HepG2 Assay for human Nuclear Factor I (NFI) (AID 2282989); conditions: HepG2 cis-regulatory reporter, NFI response element transcription; actives raise or lower the signal
Method in brief: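 Cells: human liver HepG2, transiently transfected with promoter-regulated reporter transcription units. Exposure 24 h. Detection: fluorescent RT-PCR products separated by capillary electrophoresis, normalised to DMSO negative control.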

[2] = target: Myc proto-oncogene protein (Homo sapiens) (UniProt P01106); experiment: ATG_Myc_CIS: Attagene CIS-FACTORIAL HepG2 Assay for human Myelocytomatosis (Myc) Proto-Oncogene Transcription Factor (AID 2282990); conditions: HepG2, Attagene cis-reporter transcription factor activity; actives raise or lower the signal
Chain of Myc proto-oncogene protein (Homo sapiens) (P01106 whole entry, looked up): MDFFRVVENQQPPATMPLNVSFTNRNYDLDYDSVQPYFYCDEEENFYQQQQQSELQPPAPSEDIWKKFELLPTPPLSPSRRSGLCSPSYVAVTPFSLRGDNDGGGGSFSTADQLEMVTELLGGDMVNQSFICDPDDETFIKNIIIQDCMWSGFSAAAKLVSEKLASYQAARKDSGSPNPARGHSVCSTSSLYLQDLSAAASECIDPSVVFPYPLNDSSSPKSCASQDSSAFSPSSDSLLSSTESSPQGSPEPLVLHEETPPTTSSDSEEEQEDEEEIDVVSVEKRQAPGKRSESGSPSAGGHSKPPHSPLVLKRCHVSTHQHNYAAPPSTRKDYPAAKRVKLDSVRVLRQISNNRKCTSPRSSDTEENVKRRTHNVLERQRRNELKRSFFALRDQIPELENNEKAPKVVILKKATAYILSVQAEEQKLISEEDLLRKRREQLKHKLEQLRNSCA
Method in brief: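 Multiplexed cis-reporter transcription in HepG2 cells after 24 h chemical treatment. Reporter mRNA measured by RT-PCR and capillary electrophoresis fluorescence; activity fitted bidirectionally against DMSO control.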

[3] = ATG_NRF2_ARE_CIS: Attagene CIS-FACTORIAL HepG2 Assay for human Nuclear Factor Erythroid 2 Related Factor 2 (NFR2) response to Antioxidant Response Elements (ARE) (AID 2282992); conditions: HepG2 Attagene ARE/NRF2 reporter, transcription factor activity; actives raise or lower the signal
Method in brief: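 HepG2 cells transiently transfected with multiplexed cis-regulated reporter transcription units measure endogenous transcription factor activity. Reporter mRNA at 24 h is quantified by RT-PCR, fluorescent labelling and capillary electrophoresis, with bidirectional fitting relative to DMSO.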

[4] = ATG_Oct_MLP_CIS: Attagene CIS-FACTORIAL HepG2 Assay for human Octamer-Binding Transcription Factor (Oct) (AID 2282993); conditions: HepG2 Attagene cis-factorial Oct reporter, mRNA; actives raise or lower the signal
Method in brief: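 HepG2, transient MRTU transfection, cis promoter elements; 24 h dosing; RT-PCR/CE fluorescence read-out of reporter mRNA; fit both directions vs DMSO.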

[5] = target: Cellular tumor antigen p53 (Homo sapiens) (UniProt P04637); experiment: ATG_p53_CIS: Attagene CIS-FACTORIAL HepG2 Assay for human p53 Transcription Factor (AID 2282994); conditions: HepG2 p53 cis-element reporter, Attagene mRNA; actives raise or lower the signal
Chain of Cellular tumor antigen p53 (Homo sapiens) (P04637 whole entry, looked up): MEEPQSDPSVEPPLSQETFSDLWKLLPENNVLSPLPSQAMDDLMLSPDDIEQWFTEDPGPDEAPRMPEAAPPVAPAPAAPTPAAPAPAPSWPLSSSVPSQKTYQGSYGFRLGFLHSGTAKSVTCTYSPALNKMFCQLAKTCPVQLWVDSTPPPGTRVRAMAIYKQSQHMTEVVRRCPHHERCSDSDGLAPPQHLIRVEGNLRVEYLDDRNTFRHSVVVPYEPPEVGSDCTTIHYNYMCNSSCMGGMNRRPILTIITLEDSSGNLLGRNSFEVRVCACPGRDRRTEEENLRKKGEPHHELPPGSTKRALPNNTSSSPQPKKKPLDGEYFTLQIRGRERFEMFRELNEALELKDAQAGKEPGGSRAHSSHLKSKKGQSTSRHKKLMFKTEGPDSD
Method in brief: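 HepG2 cells transiently transfected with multiplexed cis-regulated reporter transcription units read endogenous TF activity. After 24 h compound exposure, reporter mRNA was quantified by RT-PCR, fluorescent labelling, HpaI digestion and capillary electrophoresis; bidirectional fits versus DMSO baseline.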

[6] = ATG_NF_kB_CIS: Attagene CIS-FACTORIAL HepG2 Assay for human Nuclear Factor Kappa B (NF-kB) (AID 2282991); conditions: HepG2 Attagene cis-factorial NF-kB reporter mRNA; actives raise or lower the signal
Method in brief: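 After 24 h compound incubation, transfected HepG2 cells yield total RNA; reporter cDNA is PCR-amplified, end-labelled with 6-FAM, HpaI-digested and analysed on a genetic analyser. Endogenous factor activity, DMSO-referenced bidirectional fit.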

[7] = target: human Peroxisome Proliferator-activated Receptor alpha (PPARa), PPARA (gene 5465) (UniProt Q07869); experiment: ATG_PPARa_TRANS: Attagene TRANS-FACTORIAL HepG2 Assay for human Peroxisome Proliferator-activated Receptor alpha (PPARa) (AID 2283001; active = hit-call score of the fitted dose curve at least 0.9, where 1 is the maximum;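 as to AC50: potency for gain of reporter signal over DMSO so agonist or activator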)
Chain of human Peroxisome Proliferator-activated Receptor alpha (PPARa), PPARA (gene 5465) (Q07869 whole entry, looked up, the tested form may be a part): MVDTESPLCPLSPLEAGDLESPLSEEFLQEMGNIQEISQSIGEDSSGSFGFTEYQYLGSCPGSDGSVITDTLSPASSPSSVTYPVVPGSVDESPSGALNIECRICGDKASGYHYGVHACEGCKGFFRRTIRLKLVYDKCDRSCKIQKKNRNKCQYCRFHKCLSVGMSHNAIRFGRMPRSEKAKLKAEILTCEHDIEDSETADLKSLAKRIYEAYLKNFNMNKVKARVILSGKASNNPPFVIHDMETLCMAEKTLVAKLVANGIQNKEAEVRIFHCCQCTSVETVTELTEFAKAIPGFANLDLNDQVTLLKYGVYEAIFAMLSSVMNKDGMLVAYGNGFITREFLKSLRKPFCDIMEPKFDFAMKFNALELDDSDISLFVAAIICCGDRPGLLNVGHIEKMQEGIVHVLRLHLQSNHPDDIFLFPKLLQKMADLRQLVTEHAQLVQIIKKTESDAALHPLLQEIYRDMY
Method in brief: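 HepG2 cells transiently transfected with multiplexed GAL4-UAS reporter units and chimeric NR-Gal4 constructs were dosed for 24 h. Reporter mRNA was measured by RT-PCR with fluorescent labelling and capillary electrophoresis; gain of signal fitted against DMSO.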

[8] = BSK_3C_TissueFactor: BioMAP Diversity Plus: 3C Assay for Tissue Factor Biomarker Activity (AID 2282997); conditions: BioMAP 3C HUVEC, tissue factor biomarker readout; actives raise or lower the signal
Method in brief: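 Endothelial monolayers (human umbilical vein, primary) are dosed, incubated 24 h, and assayed for Tissue Factor by ELISA; DMSO serves as negative control for bidirectional fitting.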

[9] = BSK_3C_uPAR: BioMAP Diversity Plus: 3C Assay for Urokinase-type plasminogen activator receptor (uPAR) Biomarker Activity (AID 2282998); conditions: BioMAP 3C HUVEC, uPAR biomarker ELISA; actives raise or lower the signal
Method in brief: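 A multiplexed primary-cell system built on human umbilical vein endothelium was used, with chemical present for 24 h before reading. Cell-surface uPAR was detected by ELISA; signal change in either direction counted against DMSO.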

[10] = BSK_4H_Eotaxin3: BioMAP Diversity Plus: 4H Assay for Eotaxin 3 Biomarker Activity (AID 2283000); conditions: primary human endothelial cells (HUVEC); actives raise or lower the signal;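 as to outcome: CCL26 protein level quantified by ELISA in parallel with SRB cytotoxicity check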
Method in brief: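 ELISA quantitation of CCL26 (Eotaxin-3) protein from chemically dosed human vascular endothelial cells at 24 h; increases and decreases both scored relative to DMSO-treated baseline.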

SMILES: CCCNC(=O)NS(=O)(=O)c1ccc(Cl)cc1
- outcome [1]: inactive
- outcome [2]: inactive
- outcome [3]: inactive
- outcome [4]: inactive
- outcome [5]: inactive

SMILES: CC(=O)CC(N)=O
- outcome [1]: inactive
- outcome [2]: inactive
- outcome [6]: inactive
- outcome [3]: inactive
- outcome [4]: inactive
- outcome [5]: inactive
- outcome [7]: inactive

SMILES: O=S(=O)(O)c1ccccc1C=Cc1ccc(-c2ccc(C=Cc3ccccc3S(=O)(=O)O)cc2)cc1
- outcome [1]: inactive
- outcome [2]: inactive
- outcome [6]: inactive
- outcome [3]: inactive
- outcome [4]: inactive
- outcome [5]: inactive
- outcome [7]: inactive

SMILES: CC1=Nc2ccc3ccccc3c2C1(C)C
- outcome [1]: inactive
- outcome [2]: inactive
- outcome [6]: inactive
- AC50 [3]: 100 µM (active)
- outcome [4]: inactive
- outcome [5]: inactive
- outcome [7]: inactive

SMILES: CC(=O)OCC(C)OC(C)=O (stereo not given)
- outcome [1]: inactive
- outcome [2]: inactive
- outcome [3]: inactive
- outcome [4]: inactive
- outcome [5]: inactive

SMILES: CC(=O)Nc1ccc2c(c1)Cc1cc(NC(C)=O)ccc1-2
- outcome [1]: inactive
- outcome [2]: inactive
- outcome [3]: inactive
- outcome [4]: inactive
- outcome [5]: inactive

SMILES: CCCCCCCCC(=O)OCC
- outcome [1]: inactive
- outcome [2]: inactive
- outcome [6]: inactive
- AC50 [3]: 47.4 µM (active)
- outcome [4]: inactive
- outcome [5]: inactive
- outcome [7]: inactive

SMILES: OC1OCCOC1O (stereo not given)
- outcome [1]: inactive
- outcome [2]: inactive
- outcome [6]: inactive
- outcome [3]: inactive
- outcome [4]: inactive
- outcome [5]: inactive
- outcome [7]: inactive

SMILES: CCCOCCOCCOCCO
- outcome [1]: inactive
- outcome [2]: inactive
- outcome [3]: inactive
- outcome [4]: inactive
- outcome [5]: inactive

SMILES: Cc1cc(C)c(C(=O)O)c(C)c1
- outcome [1]: inactive
- outcome [2]: inactive
- outcome [3]: inactive
- outcome [4]: inactive
- outcome [5]: inactive
- AC50 [7]: 33.7 µM (active)

SMILES: O=C(Nc1ccccc1)c1ccccc1O
- outcome [1]: inactive
- outcome [2]: inactive
- outcome [3]: inactive
- AC50 [4]: 48.3 µM (active)
- outcome [5]: inactive
- outcome [7]: inactive

SMILES: Cc1c(C)c([N+](=O)[O-])c(C(C)(C)C)c([N+](=O)[O-])c1C
- outcome [1]: inactive
- outcome [2]: inactive
- outcome [3]: inactive
- outcome [4]: inactive
- outcome [5]: inactive

SMILES: C=COCCCC
- outcome [1]: inactive
- outcome [2]: inactive
- outcome [3]: inactive
- outcome [4]: inactive
- outcome [5]: inactive

SMILES: CC(C)(c1cc(Br)c(OCCO)c(Br)c1)c1cc(Br)c(OCCO)c(Br)c1
- AC50 [1]: 45.1 µM (active)
- outcome [2]: inactive
- AC50 [3]: 18.6 µM (active)
- AC50 [4]: 17.7 µM (active)
- AC50 [5]: 7 µM (active)
- AC50 [8]: 16.2 µM (active)
- AC50 [9]: 16.2 µM (active)
- AC50 [10]: 8.31 µM (active)

SMILES: CCCCCCC(O)CO (stereo not given)
- outcome [1]: inactive
- outcome [2]: inactive
- outcome [3]: inactive
- outcome [4]: inactive
- outcome [5]: inactive

SMILES: CCCCCCCCCCCCCCCC[N+](C)(C)CC
- outcome [1]: inactive
- AC50 [2]: 8.97 µM (active)
- outcome [3]: inactive
- outcome [4]: inactive
- AC50 [5]: 11.8 µM (active)
- AC50 [8]: 12.1 µM (active)
- AC50 [9]: 0.65 µM (active)
- AC50 [10]: 2.24 µM (active)
- AC50 [7]: 13.3 µM (active)

SMILES: Cc1cccc(C(=O)O)c1
- outcome [1]: inactive
- outcome [2]: inactive
- outcome [3]: inactive
- outcome [4]: inactive
- outcome [5]: inactive
- outcome [7]: inactive

SMILES: CCOC(=O)CC
- outcome [1]: inactive
- outcome [2]: inactive
- outcome [3]: inactive
- outcome [4]: inactive
- outcome [5]: inactive

SMILES: O=C(c1ccccc1)c1ccc(O)c(O)c1O
- outcome [1]: inactive
- outcome [2]: inactive
- AC50 [3]: 61.6 µM (active)
- outcome [4]: inactive
- outcome [5]: inactive
- outcome [7]: inactive

SMILES: c1ccc(-c2ccccn2)nc1
- outcome [1]: inactive
- outcome [2]: inactive
- outcome [3]: inactive
- outcome [4]: inactive
- outcome [5]: inactive
- outcome [8]: inactive
- outcome [9]: inactive
- AC50 [10]: 20 µM (active)
- outcome [7]: inactive

SMILES: O=C1CCCCCN1SSN1CCCCCC1=O
- AC50 [1]: 153 µM (active)
- outcome [2]: inactive
- AC50 [3]: 42.9 µM (active)
- outcome [4]: inactive
- outcome [5]: inactive
- outcome [7]: inactive

SMILES: C=C[Si](OC(C)=O)(OC(C)=O)OC(C)=O
- outcome [1]: inactive
- outcome [2]: inactive
- outcome [3]: inactive
- outcome [4]: inactive
- outcome [5]: inactive
- outcome [8]: inactive
- outcome [9]: inactive
- outcome [10]: inactive

SMILES: CN1C(=O)N(C)C(O)C1O (stereo not given)
- outcome [1]: inactive
- outcome [2]: inactive
- outcome [3]: inactive
- outcome [4]: inactive
- outcome [5]: inactive
- outcome [8]: inactive
- outcome [9]: inactive
- outcome [10]: inactive
- outcome [7]: inactive

SMILES: O=Cc1ccc(CO)o1
- outcome [1]: inactive
- outcome [2]: inactive
- outcome [3]: inactive
- outcome [4]: inactive
- outcome [5]: inactive

SMILES: CC1=NN(c2cc(S(=O)(=O)O)ccc2Cl)C(=O)C1N=Nc1ccccc1 (stereo not given)
- outcome [1]: inactive
- outcome [2]: inactive
- outcome [3]: inactive
- outcome [4]: inactive
- outcome [5]: inactive
- outcome [7]: inactive

SMILES: O=C1C(N(CO)C(=O)NCO)N(CO)C(=O)N1CO (stereo not given)
- outcome [1]: inactive
- outcome [2]: inactive
- outcome [3]: inactive
- outcome [4]: inactive
- outcome [5]: inactive
- outcome [7]: inactive

SMILES: CC(C)CC(O)Cc1ccccc1 (stereo not given)
- outcome [1]: inactive
- outcome [2]: inactive
- AC50 [3]: 41.9 µM (active)
- outcome [4]: inactive
- outcome [5]: inactive

SMILES: O=c1c2ccccc2nnn1CCl
- outcome [1]: inactive
- outcome [2]: inactive
- outcome [3]: inactive
- outcome [4]: inactive
- outcome [5]: inactive

SMILES: C[Si](C)O[Si](C)(C)O[Si](C)(C)O[Si](C)C
- outcome [1]: inactive
- outcome [2]: inactive
- outcome [3]: inactive
- outcome [4]: inactive
- outcome [5]: inactive

— PubChem BioAssay (EPA / NIEHS)
